In PubChem BioAssay (NCI):
The panel holds about 83,000 compounds, 20% with a hit somewhere; the sample as a whole holds those more often.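 Cell lines were cultured in 96-well plates, exposed to a single compound concentration, and assessed for percent growth 48 hours later.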 A number with no mark means an inactive call. Calls of active or inactive are those of the source. The calls were made as follows: active = growth percent below 10; inactive = the rest.

Columns and labels:
Assay in all cases: NCI-60 one-dose screen, 48 h (100 = growth as untreated, 0 = no growth, -100 = all killed)
Details in all cases: 10 µM unless noted
NCI-H23 lung = tested on: NCI-H23 lung
NCI-H226 lung = tested on: NCI-H226 lung
NCI-H322M lung = tested on: NCI-H322M lung
HOP-62 NSCLC = tested on: HOP-62 NSCLC
NCI-H460 lung = tested on: NCI-H460 lung
HOP-92 NSCLC = tested on: HOP-92 NSCLC
NCI-H522 lung = tested on: NCI-H522 lung
A549/ATCC NSCLC = tested on: A549/ATCC NSCLC
786-0 renal = tested on: 786-0 renal
COLO 205 colon = tested on: COLO 205 colon
DU-145 prostate = tested on: DU-145 prostate
K-562 leukemia = tested on: K-562 leukemia
MALME-3M melanoma = tested on: MALME-3M melanoma
MDA-MB-231 breast = tested on: MDA-MB-231 breast
RXF 393 renal = tested on: RXF 393 renal
SF-268 CNS = tested on: SF-268 CNS
SF-295 CNS = tested on: SF-295 CNS
SF-539 CNS = tested on: SF-539 CNS
UACC-257 melanoma = tested on: UACC-257 melanoma
M14 melanoma = tested on: M14 melanoma

SMILES	growth (NCI-H23 lung)	growth (NCI-H226 lung)	growth (NCI-H322M lung)	growth (HOP-62 NSCLC)	growth (NCI-H460 lung)	growth (HOP-92 NSCLC)	growth (NCI-H522 lung)	growth (A549/ATCC NSCLC)	growth (786-0 renal)	growth (COLO 205 colon)	growth (DU-145 prostate)	growth (K-562 leukemia)	growth (MALME-3M melanoma)	growth (MDA-MB-231 breast)	growth (RXF 393 renal)	growth (SF-268 CNS)	growth (SF-295 CNS)	growth (SF-539 CNS)	growth (UACC-257 melanoma)	growth (M14 melanoma)
Cn1cccc1C1CC(=O)N(CCC[Se]C#N)C1=O (stereo not given)	-25.4% (active)	-46.1% (active)	11.1%	-75.7% (active)	-0.959% (active)	-40.8% (active)	23.5%	-38.6% (active)	-73.2% (active)	70.1%	-76% (active)	16.2%	-30.1% (active)	-45.3% (active)	-48.7% (active)	-31.8% (active)	-58.2% (active)	-81.2% (active)	-70.6% (active)	4.09% (active)
CC[C@H](C)[C@H](NC(=O)c1ccccn1)C(=O)N(C)[C@H](C[C@@H](OC(C)=O)c1nc(C(=O)N[C@@H](Cc2ccccc2)C[C@H](C)C(=O)OC)cs1)C(C)C	28.3%	25.4%	58.2%	26.9%	9.13% (active)	91.9%	-33.8% (active)	32.2%	30.4%	-21.2% (active)	6.32% (active)	10.8%	53.8%	15.8%	-11.2% (active)	32.3%	7.86% (active)	-24% (active)	69.8%	4.96% (active)
COC(=O)[C@@]1(O)C[C@H]2O[C@]1(C)n1c3ccccc3c3c4c(c5c6ccccc6n2c5c31)C(=O)NC4	-43% (active)	-63.1% (active)	-33.6% (active)	-59.3% (active)	-72.8% (active)	-44.3% (active)	-59.2% (active)	-39.7% (active)	-89.5% (active)	-66.6% (active)	-10.9% (active)	0.0974% (active)	-81% (active)	-49.1% (active)	-93.9% (active)	-28.8% (active)	-93.4% (active)	-88% (active)	-47.2% (active)	-67.5% (active)
C[C@]12CCc3sc(-c4ccccc4O)nc3C1=CC[C@@H]1[C@@H]2CC[C@]2(C)C(=O)CC[C@@H]12	103%	108%	101%	98.9%	108%	115%	99.3%	103%	102%	108%	107%	95.8%	102%	103%	107%	100%	100%	105%	107%	106%
CCOC(=O)[C@@H](C)C[C@H](Cc1ccccc1)NC(=O)c1csc([C@@H](C[C@H](C(C)C)N(C)C(=O)[C@H](CCC(C)C)NC(=O)[C@H]2CCCCN2C)OC(C)=O)n1	25.3%	27.7%	28.2%	13.8%	5.8% (active)	-1.79% (active)	-27% (active)	8.64% (active)	3.93% (active)	-75.2% (active)	15.7%	7.91% (active)	33.1%	1.66% (active)	12.6%	22.1%	12.2%	-10.2% (active)	46.9%	-7.2% (active)
COC(=O)[C@@H](C)C[C@H](Cc1ccccc1)NC(=O)c1csc([C@@H](C[C@H](C(C)C)N(C)C(=O)[C@@H](NC(=O)[C@H]2CCCCN2C)C(C)C)OC(C)=O)n1	23.7%	32.4%	46.8%	0.881% (active)	2.4% (active)	-13.5% (active)	-31.7% (active)	14%	4.12% (active)	-69.9% (active)	10.3%	1.46% (active)	51.5%	1.38% (active)	75.3%	17.1%	-2.48% (active)	-23% (active)	41.7%	-32.1% (active)
Cn1cc(-c2csc(-c3cn(CCCCN4CCCCC4)c4ccc(F)cc34)n2)c2cccnc21	79.8%	74.6%	81.5%	88.8%	89.3%	51.7%	86.2%	92.6%	-62% (active)	96.7%	-81% (active)	-76.1% (active)	-68.4% (active)	71.4%	26.8%	72%	99.7%	75.3%	-42.6% (active)	-78.7% (active)
COc1ccc(/C(C)=C(\c2ccc(OCCN3CCOCC3)cc2)c2ccc(OC(=O)Cc3ccccc3)cc2)cc1	95.1%	110%	111%	108%	110%	105%	94.9%	94.3%	104%	109%	102%	91%	104%	109%	111%	100%	108%	112%	109%	104%
CC[C@H](C)[C@H](NC(=O)N[C@@H](C)c1ccccc1)C(=O)N(C)[C@H](C[C@@H](OC(C)=O)c1nc(C(=O)N[C@@H](Cc2ccccc2)C[C@H](C)C(=O)OC)cs1)C(C)C	27%	30.7%	51.2%	22.7%	3.57% (active)	73.1%	-39.1% (active)	31.3%	10.9%	-46.8% (active)	-4.64% (active)	14%	44.9%	-6.65% (active)	-8.76% (active)	22.2%	5.49% (active)	-27.6% (active)	75.3%	-12.2% (active)
CC1=C(CCCOC(=O)CN)C2=C(C)C3(CC3)[C@@](C)(O)C(=O)C2=C1	9.41% (active)	90.5%	97.1%	71.5%	15.3%	70.5%	66.2%	68.7%	78.8%	49.6%	17%	90.2%	114%	95.2%	-16.4% (active)	48.7%	86.8%	94%	86%	73.8%
C[C@]12CC[C@H]3[C@@H](C[C@@H]4SC(Nc5ccccc5)=N[C@@]45CC(O)CC[C@]35C)[C@@H]1CCC2O (stereo not given in full)	67.3%	63.9%	78.4%	34.2%	6.06% (active)	104%	25.8%	57.1%	-49.7% (active)	57.1%	14.2%	4.96% (active)	71.2%	35.8%	-32.3% (active)	9.68% (active)	7.36% (active)	-34.3% (active)	69.3%	53.4%
CC[C@H](NC(=O)[C@H]1CCCCN1C)C(=O)N(C)[C@H](C[C@@H](OC(C)=O)c1nc(C(=O)N[C@@H](Cc2ccccc2)C[C@H](C)C(=O)O)cs1)C(C)C	23%	65.7%	46.6%	25.4%	2.71% (active)	46%	-19.9% (active)	10.4%	10.8%	-54.5% (active)	0.513% (active)	6.94% (active)	76%	9.34% (active)	43.2%	30.2%	0.548% (active)	-12.1% (active)	52.9%	-10.4% (active)
Clc1cc(N2CC2)nc(N2CC2)n1	56%	81.4%	103%	63.9%	23.6%	68.4%	67.2%	62.3%	76.1%	81.3%	52.5%	69%	89.7%	88.1%	78%	59.3%	40.7%	43.8%	76.7%	57.4%
CC[C@H](C)[C@H](NC(=O)NC(C)(C)C)C(=O)N(C)[C@H](C[C@@H](OC(C)=O)c1nc(C(=O)N[C@@H](Cc2ccccc2)C[C@H](C)C(=O)OC)cs1)C(C)C	24.1%	16.3%	44.4%	12.4%	1.65% (active)	17.3%	14.4%	19.1%	-7.51% (active)	-53.8% (active)	1.97% (active)	7.43% (active)	48.8%	13%	32.6%	21.8%	12.2%	2.57% (active)	43.8%	2.12% (active)
COc1cc([C@@H]2c3cc4c(cc3[C@H](OC(C)=O)[C@H]3COC(=O)[C@@H]23)OCO4)cc(OC)c1OC	0.572% (active)	33.2%	36.3%	10.6%	-4.08% (active)	27.2%	-34.7% (active)	10.5%	2.27% (active)	-75.8% (active)	3.27% (active)	11.2%	57.1%	8.36% (active)	52%	33%	-15.7% (active)	-33.4% (active)	49.2%	-15.2% (active)
